Laboratory results as given in PubChem BioAssay (NCATS).
Inconclusive results are not listed. For some assays here: Potency and affinity values are given separately. The source made the active and inactive calls. Unless noted, the rule behind the calls is not given here.

Tests used:
[1] = Ebola virus entry assay, green fluorescence channel
[2] = Ebola virus entry assay, blue channel fluorescence
[3] = Ebola virus entry assay, ratio channel
[4] = Ebola virus entry assay, reporter ratio channel; Channel type: primary
[5] = qHTS assay for measurement of the activity of small molecule inhibitors on Zika virus induced Caspase-3 activity in human astrocytoma cells (AID 1224859; active = well fitted inhibition curve with a large enough effect;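 note: plate controls were ZIKV-infected untreated cells for no effect and uninfected cells for full effect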); details: SNB-19 ZIKV-induced caspase-3/7, luminescence, 6 h; series mostly up to 45.7 µM
Summary of the method: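 Luminescent caspase-3/7 read-out (30 min reagent, room temperature) in human SNB-19 cells infected 6 h with ZIKV (2 FFU/cell) after 1 h compound pre-incubation; Data were normalised to uninfected and infected wells.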

[6] = Ebola virus entry assay, blue channel (ratio component)
[7] = qHTS assay for measurement of the activity of small molecule inhibitors on Zika virus induced Caspase-3 activity in human iPSC derived neural progenitor cells (hNPCs) (AID 1224857; active = well fitted inhibition curve with a large enough effect; note: % of control where 0% means no effect; nearly all actives have a fitted effect of over 65% in size); details: hNPCs ZIKV-induced caspase-3/7, Caspase-Glo luminescence, 6 h; series mostly up to 45.7 µM
Summary of the method: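 Percent inhibition of virus-induced caspase-3/7 luminescence (Caspase-Glo), scaled between uninfected cells and Zika-infected cells. hNPCs received compound 1 hr before ZIKV at 2 FFU/cell, with 6 hours infection at 37 C.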

[8] = Ebola virus entry assay, green channel fluorescence
[9] = qHTS profiling of the MIPE4 collection as inhibitors of Plasmodium falciparum (3D7) proliferation (AID 743344);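 note: scaled between DMSO vehicle wells and 0.29 µM artemisinin as full inhibition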; details: P. falciparum 3D7 in erythrocytes, SYBR Green DNA fluorescence, 72 h; at 28.5 µM (top of the series)
Summary of the method: (§1)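 Erythrocytes infected with P. falciparum (0.3% parasitemia, 2.5% hematocrit) incubated with compounds 72 h at 37 C, 5% CO2. Lysis with saponin/Triton buffer containing SYBR Green I, overnight at room temperature in the dark; DNA fluorescence (485/535 nm) normalised to 0.29 uM artemisinin and DMSO.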

[10] = qHTS profiling of the MIPE4 collection as inhibitors of Plasmodium falciparum (DD2) proliferation (AID 743345); details: P. falciparum Dd2 in erythrocytes, SYBR Green DNA, 72 h; at 28.5 µM (top of the series)
Summary of the method: as §1

[11] = qHTS profiling of the MIPE4 collection as inhibitors of Plasmodium falciparum (HB3) proliferation (AID 743347);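 note: plate controls were DMSO vehicle wells for no effect and artemisinin wells for full effect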; details: P. falciparum HB3 in erythrocytes, SYBR Green DNA, 72 h; at 28.5 µM (top of the series)
Summary of the method: as §1

[12] = Immunotoxin (HA22) sensitization/mitigation study. Vehicle arm (PBS) (AID 1159510); details: cancer cells viability with PBS vehicle (HA22 study); series mostly up to 46.1 µM
[13] = Immunotoxin (SS1P) sensitization/mitigation study. Vehicle arm (DMEM) (AID 1159513); details: cell viability with vehicle (DMEM); series mostly up to 46.1 µM
[14] = qHTS profiling of the MIPE4 collection as inhibitors of Plasmodium falciparum (DD2) proliferation (Rep 2) (AID 743346); details: P. falciparum Dd2 in erythrocytes, SYBR Green DNA, 72 h; at 28.5 µM (top of the series)
Summary of the method: as §1

[15] = qHTS profiling for inhibitors of Plasmodium falciparum (DD2) proliferation (AID 743323); details: lower = more inhibition; at 28.7 µM (top of the series)
Summary of the method: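 SYBR Green fluorescence (ex 485, em 535 nm) of lysed cultures gives parasite DNA content; wells normalized to artemisinin (0.29 uM) and DMSO controls. Infected red cells: 0.3% parasitemia, 2.5% hematocrit, 72 h, 37 C.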

[16] = High-throughput drug toxicity screening in the BPDCN cell line Gen2.2 (AID 1224824); details: Gen2.2 BPDCN cells; at 45.8 µM (top of the series);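 note: cells exposed to compounds for 48 h before reading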
Summary of the method: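 Gen2.2 cells (500/well) in phenol red-free RPMI with 10% FBS were exposed to compounds for 48 h at 37 °C, 5% CO2. Viability was read by CellTiter-Glo luminescence and normalized to DMSO (100%) and 9.2 uM bortezomib (0%).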

[17] = High-throughput drug toxicity screening in the BPDCN cell line Cal-1 (AID 1224825); details: Cal-1 BPDCN cell viability, qHTS; at 45.8 µM (top of the series)
Summary of the method: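 Cal-1 cells, 500 per well in phenol-red-free RPMI with 10% FBS, exposed to compounds for 48 hours at 37C, 5% CO2. Viability read by CellTiter-Glo luminescence; percent activity normalized to DMSO (100%) and 9.2 uM bortezomib final (0%).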

[18] = qHTS Screen of the MIPE 4.0 Collection Against Ewings Sarcoma (RDES) (AID 1259252; active = well fitted inhibition curve with a large enough effect; note: potency is the fitted concentration of half-maximal effect; nearly all actives have a fitted effect of over 35% in size); details: RD-ES Ewing sarcoma viability, CellTiter-Glo, 48 h; series mostly up to 45.8 µM
Summary of the method: (§2)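 Dose series incubated 48 h with cells in RPMI plus 5% FBS, glutamine and penicillin/streptomycin; cell viability then quantified via CellTiter-Glo.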

[19] = qHTS Screen of the MIPE 4.0 Collection Against Ewings Sarcoma (TC71) (AID 1259253; active = well fitted inhibition curve with a large enough effect; note: potency is the fitted concentration of half-maximal effect; nearly all actives have a fitted effect of over 40% in size); details: TC71 Ewing sarcoma viability, CellTiter-Glo, 48 h; series mostly up to 45.8 µM
Summary of the method: as §2
Throughout, for efficacy: 0% is about no effect.

Cc1c(Cl)c(=O)oc2cc(OP(=O)(OCCCl)OCCCl)ccc12
inactive: efficacy [1] 115% | outcome [2] | outcome [3] | outcome [4] | outcome [5]

ClC1=C(Cl)C2(Cl)C(CBr)CC1(Cl)C2(Cl)Cl (stereo not drawn)
inactive: efficacy [1] -23.9% | outcome [2] | outcome [4] | outcome [6] | Potency [7] | outcome [5]

C[C@@H]1CN(C2CCC(C#N)(c3ccc(F)cc3)CC2)CC[C@]1(C(=O)O)c1ccccc1 (stereo partly drawn)
inactive: efficacy [1] 31.9% | outcome [2] | outcome [8] | outcome [4] | outcome [6] | Potency [7] | outcome [5]

O=c1n(Cl)c(=O)n(Cl)c(=O)n1Cl
inactive: efficacy [1] -11.8% | outcome [2] | outcome [8] | outcome [4] | outcome [6] | Potency [7] | outcome [5]

CC(C)C(Br)C(=O)NC(N)=O (stereo not drawn)
inactive: efficacy [1] -26.9% | outcome [2] | outcome [8] | outcome [4] | outcome [6] | Potency [7] | outcome [5]

Cc1cc(C(C)(C)C)cc(C)c1CC1=NCCN1
58.8%: parasite growth, % of DMSO control [9]
38.8%: parasite growth remaining, % of DMSO control (lower = more inhibition) [10]
84.3%: growth, % of control [11]
inactive: efficacy [1] 93.8%
active: AC50 [2] 14.1 µM | AC50 [3] 12.6 µM | AC50 [4] 12.6 µM

CCOC(=O)c1cncn1C(C)c1ccccc1 (stereo not drawn)
inactive: efficacy [1] 19.1% | outcome [2] | outcome [8] | outcome [4] | outcome [6] | Potency [7] | outcome [5]

CCC(=O)O[C@H]1CC[C@H]2[C@@H]3CCC4=CC(=O)CC[C@]4(C)[C@H]3CC[C@]12C
inactive: efficacy [1] -42.2% | outcome [2] | outcome [8] | outcome [4] | Potency [7] | outcome [5]

CCOC(=O)NC(O)C(Cl)(Cl)Cl (stereo not drawn)
inactive: efficacy [1] 20.9% | outcome [2] | outcome [8] | outcome [4] | outcome [6] | Potency [7] | outcome [5]

CN1C(=O)CN=C(c2ccccc2)c2cc([N+](=O)[O-])ccc21
inactive: efficacy [1] 23.9% | outcome [2] | outcome [8] | outcome [4] | outcome [6] | Potency [7] | outcome [5]

C[N+]1(C)[C@@H]2CC[C@H]1CC(OC(=O)C(CO)c1ccccc1)C2 (stereo partly drawn)
inactive: efficacy [1] 19.1% | outcome [2] | outcome [8] | outcome [4] | outcome [6] | Potency [7] | outcome [5]

Cc1[nH]c(=O)c(C#N)cc1-c1ccc2nccn2c1
inactive: efficacy [1] -27% | outcome [2] | outcome [8] | outcome [4] | outcome [6] | Potency [12] | outcome [13]

C[N+]1(CCC(C(N)=O)(c2ccccc2)c2ccccc2)CCCCC1
inactive: efficacy [1] 21.3% | outcome [2] | outcome [8] | outcome [4] | outcome [6] | Potency [7] | outcome [5]

C=CCc1cc(OC)c(O)c(C(=O)NCCO)c1
114%: parasite growth, % of DMSO control [9]
100%: growth, % of control [11]
125%: parasite growth, % of control (lower = inhibition) [14]
40.8%: parasite growth remaining, % of DMSO control (lower = more inhibition) [10]
active: AC50 [2] 12.6 µM | AC50 [3] 22.4 µM | AC50 [4] 22.4 µM
inactive: efficacy [1] -21.5%

COP(=S)(OC)Oc1ccc(Sc2ccc(OP(=S)(OC)OC)cc2)cc1
inactive: efficacy [1] 20.5% | outcome [2] | outcome [8] | outcome [4] | outcome [6] | Potency [7] | outcome [5]

CCCCCCCCC(=O)NCc1ccc(O)c(OC)c1
inactive: efficacy [1] -29.4% | outcome [2] | outcome [8] | outcome [4] | outcome [6] | Potency [7] | outcome [5]

CCN(CC)C(C)C(=O)c1ccccc1 (stereo not drawn)
inactive: efficacy [1] 12% | outcome [2] | outcome [8] | outcome [4] | outcome [6] | Potency [7] | outcome [5]

CN(C)[C@@H](CCOc1cccc2ccccc12)c1ccccc1
31.8%: parasite growth, % of control (lower = inhibition) [14]
inactive: efficacy [1] -116%
active: AC50 [2] 7.08 µM | AC50 [3] 3.16 µM | AC50 [4] 3.16 µM

C[C@@H]1C[C@@H]([C@H](O)CC2CC(=O)NC(=O)C2)C(=O)[C@@H](C)C1
19.5%: cell viability, % of control (lower = more cytotoxic) [16]
inactive: efficacy [1] -17.6% | outcome [2] | outcome [4] | outcome [6] | Potency [7] | outcome [5]
active: Potency [18] 0.418 µM | Potency [19] 0.235 µM
5.04%: growth, % of control [11]
10.9%: viability (% of control) [17]
0.342%: activity, percent of control [15]
6.36%: parasite growth remaining, % of DMSO control (lower = more inhibition) [10]
6.94%: parasite growth, % of control (lower = inhibition) [14]
5.16%: parasite growth, % of DMSO control [9]

CC(C)NCC(O)c1ccc(N)c(C#N)c1 (stereo not drawn)
inactive: efficacy [1] -19.3% | outcome [2] | outcome [8] | outcome [4] | outcome [6] | Potency [7] | outcome [5]
